# Assay outcomes from PubChem BioAssay.
# Rows were chosen to be rich in hits. Some 2.1% of all compounds tested hit in one or more screens of this group.
# HIF activator = HIF pathway transcriptional activators, primary screen, cell-based, U2OS HRE-luciferase, luminescence. U2OS HRE-luciferase reporter; normalized: DMSO 0%, desferrioxamine 100%. activation, % at 7.5 µM (by protocol). 0.32% of 300,000 active;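 active means mean activation of at least 10% of the iron chelator positive control signal, with at least half of replicates also reaching 10%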
# Platelet DG rel = inhibitors of platelet dense granule secretion, primary screen, cell-based, MLPCN, human platelets | human platelet-rich plasma, SFLLRN dense granule ATP release, luminescence | inhibition, %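 (compounds screened at 7.5 µM in platelet-rich plasma)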 | 0.22% of 300,000 active | AID 1663, 2009;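 active means mean replicate score, as percent of positive control, at or above 50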
# KLF5 inh = KLF5 expression inhibitors, primary screen, DLD-1 cells, luminescence; DLD-1 KLF5 promoter-luciferase reporter; inhibition, % at 5 µM; 0.23% of 290,000 active; AID 1700, 2009;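 active means inhibition above a per-plate limit of that plate's mean compound inhibition plus 3 SD, cut at about 60% in these data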;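 further: 0% = DMSO wells and 100% = LY294002 at 200 µM; higher means less KLF5 promoter-driven luciferase light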
# Wee1 degr inh = Wee1 degradation inhibitors, primary screen, cell-based, HeLa, Wee1K328M-luciferase, luminescence; 1.2% of 220,000 active; reporter increase, % at 5 µM; HeLa Luc-Wee1K328M stability; 100% = proteasome inhibitor MG132 effect; AID 1321, 2008;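 active means activation above the mean of all tested compounds plus 3 SD, set per screening run, cut at about 8.8% in these data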;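 further: cells exposed to compound for 20 h before luminescence read; 0% = DMSO alone and 100% = MG132 at 30 µM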
# Target sequence (P30291 whole entry K328M): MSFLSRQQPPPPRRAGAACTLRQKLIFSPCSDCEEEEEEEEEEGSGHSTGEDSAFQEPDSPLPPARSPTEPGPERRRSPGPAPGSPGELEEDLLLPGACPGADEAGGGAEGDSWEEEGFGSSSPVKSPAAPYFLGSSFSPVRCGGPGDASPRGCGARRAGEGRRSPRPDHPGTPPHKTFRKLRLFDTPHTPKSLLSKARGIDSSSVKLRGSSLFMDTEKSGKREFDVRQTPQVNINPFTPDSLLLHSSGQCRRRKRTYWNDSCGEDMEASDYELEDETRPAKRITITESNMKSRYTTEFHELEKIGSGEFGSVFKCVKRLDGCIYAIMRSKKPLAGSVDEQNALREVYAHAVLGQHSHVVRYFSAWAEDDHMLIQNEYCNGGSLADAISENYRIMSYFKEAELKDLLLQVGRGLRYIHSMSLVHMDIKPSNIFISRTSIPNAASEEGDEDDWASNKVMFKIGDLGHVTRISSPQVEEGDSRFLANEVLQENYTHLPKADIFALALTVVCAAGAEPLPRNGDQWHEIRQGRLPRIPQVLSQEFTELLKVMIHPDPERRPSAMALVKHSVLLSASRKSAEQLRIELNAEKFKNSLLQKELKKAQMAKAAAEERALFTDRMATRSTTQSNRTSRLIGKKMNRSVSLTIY
# aSyn UTR inh = MLPCN primary screen, SNCA 5' untranslated region; alpha-synuclein 5'UTR reporter, inhibitor activity; 0.82% of 300,000 active; inhibition, % (tested at 7.5 µM); in the data active means inhibition above about 60%;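 further: H4 neuroglioblastoma cells stably carrying SNCA 5'UTR luciferase fusion; 0% = DMSO wells and 100% = positive control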
# Active calls of the source: *; · = no result shown.
SMILES,HIF activator,Platelet DG rel,KLF5 inh,Wee1 degr inh,aSyn UTR inh
Cc1ccc(NC(=O)CN(C)Cc2nc3c(Br)cc(Br)cc3c(=O)[nH]2)cc1,-0.5,-11.3,-10.2,-1.9,6.4
CSc1nc2ncc3c(n2n1)CC(C)(C)CC3=O,0.0,-0.6,-14.1,8.9*,9.7
CC(=O)Nc1cc(OC(C)=O)c2nonc2c1OC(C)=O,·,·,115.2*,-4.6,·
Cc1ccc(-c2[nH]c3cc(C(=O)NCCCn4ccnc4)ccc3c(=O)c2O)cc1,0.2,-7.3,·,·,-1.3
CCOc1cc(C=O)ccc1OCCn1c([N+](=O)[O-])cnc1C,-0.4,-27.4,-3.6,·,-3.8
O=[N+]([O-])c1ccc(N/N=C/c2sc(N3CCOCC3)nc2-c2ccccc2)c(S(=O)(=O)Nc2ccc(Cl)cc2)c1,0.2,-10.7,-26.0,1.8,75.8*
Cc1cc(C)c(C(=O)NC2CCCc3c2cnn3-c2ccc(C)c(C)c2)c(=O)[nH]1 (centres undefined),-0.2,-4.8,-14.6,·,-2.7
O=C(Nc1ccccc1)C(=O)Nc1ccc2c(c1)N(C(=O)C1CC1)CCC2,1.2,89.1*,·,·,-121.0
Cc1cc(Br)ccc1NC(=O)CNC(=O)Cn1ncc(Cl)c(Cl)c1=O,-6.0,11.7,7.8,-1.5,62.7*
O=C(CCCCCN1C(=O)c2ccccc2C1=O)Nc1ccc(S(=O)(=O)N2CCCCC2)cc1,0.2,-1.3,2.3,-1.4,13.4
Nc1nc(Nc2ccccc2F)nc(NCc2ccccc2)c1[N+](=O)[O-],-0.4,-3.1,-4.0,9.6*,12.1
C/C(=C\C(=O)OCC(=O)NCc1ccccc1)C(=O)OCC(=O)NCc1ccccc1,440.9*,-12.0,-15.5,1.0,-4.4
COc1ccc2oc(=O)c(C(=O)NC3CCCCCC3)cc2c1,9.9*,2.0,-46.8,·,-173.6
COc1ccccc1CNC(=O)COC(=O)c1nccnc1N,-0.2,-8.3,2.5,·,-24.1
CC(C)CNc1nc(N)c([N+](=O)[O-])c(NCc2ccccc2)n1,-1.7,-2.6,-26.5,·,77.0*
Cc1cccc(-c2nnc(SCC(=O)N3CCOCC3)o2)c1,1.9,-3.7,-51.3,·,-70.2
Cc1ccccc1S(=O)(=O)Cc1ccc(C(=O)N2CCN(c3cccc(C)c3C)CC2)o1,1.2,-0.8,4.7,-1.3,100.8*
CC1CN(c2ccc([N+](=O)[O-])c(NCCOc3ccc(Cl)cc3)c2)CC(C)N1 (centres undefined),0.8,0.2,-16.1,·,104.2*
Cc1ccc(C)c(OCC(=O)NCC(c2ccco2)N2CCCCC2)c1 (centres undefined),-0.2,-5.0,·,·,0.5
COc1cc2sc3ccc(C#Cc4ccc(N)cc4)cc3c(=O)c2cc1OC,-2.4,-2.3,·,·,-31.1
Cc1cc(C(C)(C)C)cc(C)c1Cn1c2[n+](c3ccc(C(F)(F)F)cc31)CCCCC2,-0.3,-11.8,8.2,1.4,-4.9
CC(C)Cn1c(=O)c2c(nc3n2CC(C)CN3Cc2ccccc2)n(C)c1=O (centres undefined),-0.4,2.7,-35.0,·,13.0
O=C(Nc1nc2ccc(S(=O)(=O)N3CCCC3)cc2s1)c1cccs1,0.4,3.5,-3.1,0.9,-29.2
O=C(Nc1ccncc1)Nc1cccc(C(F)(F)F)c1,0.3,-1.8,-14.5,·,-0.6
C/C(=N\NC(=O)C(C)n1nc(C)c([N+](=O)[O-])c1C)c1ccccc1O (centres undefined),7.2,-32.7,-53.6,8.1,77.8*
SMILES,HIF activator,Platelet DG rel,KLF5 inh,Wee1 degr inh,aSyn UTR inh
CCc1ccc(/C=N/NC(=O)c2cc(C3CC3)nc3ccccc23)s1,0.0,-8.6,26.9,10.5*,15.2
CCCCc1ccc(-c2nc(-c3ccncc3)no2)cc1,-0.4,-8.6,-83.8,0.1,91.5*
O=C(c1cc(-c2ccc(Cl)cc2Cl)on1)N1CCOCC1,·,-6.4,-91.4,5.0,79.8*
Cc1ccc(NC(=O)COC(=O)C2CC2(Cl)Cl)cc1C (centres undefined),-0.3,2.3,5.4,0.3,-17.9
OCC1OC(n2cnc3c(NCCc4ccccc4)ncnc32)C(O)C1O (centres undefined),0.8,70.0*,·,·,-58.5
Cc1nn(-c2ccccc2)c(C)c1/C=N/NC(=O)CSc1nnc(SCc2cccc3ccccc23)s1,2.1,2.5,-32.7,-1.7,-43.4
Cc1ccc(-n2ncc(C(=O)Nc3cc(Cl)cc(Cl)c3)c2C2CCNCC2)cc1C,-0.5,6.4,52.3,3.8,92.9*
